From PubChem BioAssay (NCI)
About 83,000 compounds went through this panel and 20% of them were active in at least one assay; those are over-represented in the sample as a whole.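 Single-dose data. Exposure time 48 hours. Values below 10 considered active.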 Unmarked numbers belong to inactive results. Active and inactive are the calls of the source.

Legend:
Test in all cases: NCI-60 one-dose screen, 48 h (100 = growth as untreated, 0 = no growth, -100 = all killed)
Conditions in all cases: 10 µM
SR leukemia = tested on: SR leukemia
RPMI-8226 leukemia = tested on: RPMI-8226 leukemia
OVCAR-8 ovarian = tested on: OVCAR-8 ovarian
OVCAR-5 ovarian = tested on: OVCAR-5 ovarian
OVCAR-4 ovarian = tested on: OVCAR-4 ovarian
SK-OV-3 ovarian = tested on: SK-OV-3 ovarian
IGROV1 ovarian = tested on: IGROV1 ovarian
OVCAR-3 ovarian = tested on: OVCAR-3 ovarian
HS 578T breast = tested on: HS 578T breast
NCI/ADR-RES ovarian = tested on: NCI/ADR-RES ovarian
T-47D breast = tested on: T-47D breast
BT-549 breast = tested on: BT-549 breast
MDA-MB-435 melanoma = tested on: MDA-MB-435 melanoma
SW-620 colon = tested on: SW-620 colon
MCF7 breast = tested on: MCF7 breast
HCT-116 colon = tested on: HCT-116 colon
HCC-2998 colon = tested on: HCC-2998 colon
KM12 colon = tested on: KM12 colon

Structure (SMILES)	growth (SR leukemia)	growth (RPMI-8226 leukemia)	growth (OVCAR-8 ovarian)	growth (OVCAR-5 ovarian)	growth (OVCAR-4 ovarian)	growth (SK-OV-3 ovarian)	growth (IGROV1 ovarian)	growth (OVCAR-3 ovarian)	growth (HS 578T breast)	growth (NCI/ADR-RES ovarian)	growth (T-47D breast)	growth (BT-549 breast)	growth (MDA-MB-435 melanoma)	growth (SW-620 colon)	growth (MCF7 breast)	growth (HCT-116 colon)	growth (HCC-2998 colon)	growth (KM12 colon)
O=CNc1c(Cl)cc2c(c1Cl)Cc1cc([N+](=O)[O-])ccc1-2	57%	13.9%	58.8%	82.3%	50.8%	68%	38.6%	41%	75.3%	57.4%	30.6%	95.8%	2.37% (active)	41.4%	15.3%	6.23% (active)	92.5%	25.6%
COc1ccc(C2CC(c3ccc(-c4ccccc4)cc3)=NN2c2ccc(S(N)(=O)=O)cc2)cc1 (centres undefined)	80%	57.2%	70.2%	90%	70%	79.5%	46.3%	89.9%	85.5%	60.7%	52.5%	98.5%	76%	81.1%	58.6%	56.7%	58.2%	37.5%
FC(F)(F)c1ccc(-c2cnc(Cl)nc2NC2CCCCCC2)cc1	39.2%	-4.84% (active)	15.2%	28.7%	10.6%	56.1%	27.7%	3.4% (active)	41.1%	74.2%	12.4%	52.5%	11%	21.5%	20.7%	16.5%	67.9%	16.5%
Oc1ccccc1-c1nnc(Cn2c(Cc3cccc4ccccc34)nc3ccccc32)o1	94.8%	95.8%	101%	96.8%	99.2%	98.7%	111%	101%	99.5%	93.8%	89.6%	101%	111%	103%	102%	100%	104%	98.8%
COc1cc(-c2cc(/C=C/C(C)=O)[nH]n2)cc(OC)c1OC	4.57% (active)	22.8%	73.5%	94.5%	70.8%	109%	73.8%	85.2%	91.8%	80.7%	32.2%	71.7%	61.8%	74.3%	41%	39%	103%	72%
COc1cc(OC)cc(-c2n/c(=C\c3c(O)[nH]c4ccc(OC)cc34)cc3c2=Nc2ccccc2-3)c1	9.3% (active)	77.8%	72.7%	122%	15.3%	126%	86.5%	94.6%	95.3%	69.4%	109%	92.3%	67.2%	46.9%	-64.9% (active)	13.7%	22.2%	-49.8% (active)
CCOC(=O)c1cc2c(n1Cc1cccc(OC)c1)-c1oncc1CC2	13.3%	37%	41.7%	73%	69.1%	29.7%	19.6%	-16.4% (active)	-15.6% (active)	6.41% (active)	38.9%	28.3%	-23.5% (active)	23%	14.1%	14.9%	58.6%	32.5%
Cc1noc(C)c1-c1ccc2nc(NC(=O)[C@H]3CCN(C#N)C3)cn2c1	42.3%	97.2%	91.6%	92.7%	63.9%	103%	82.2%	71.7%	84.4%	95.8%	54.8%	76.3%	81.7%	83.6%	71.1%	82.1%	90.4%	91.3%
